Data as given in PubChem BioAssay AID651658 (Broad Institute, 2012).
Out of some 340,000 compounds screened, about 5,100 (1.5%) were called active. Only a selection was taken, and actives are over-represented in it overall. Unmarked numbers belong to inactive results.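 Rule for the calls: active = mean Tm shift, scaled 0 neutral to 100 positive control, at about 1.3% or above, every replicate too (limit read from the data); inconclusive = no clear call, values can overlap the other calls; inactive = the rest.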

target: Fibroblast growth factor 22 (Homo sapiens) (UniProt Q9HCT0); assay: binders of human FGF22 protein, primary screen, FGF22 synaptogenesis inhibitor project, biophysical, thermal shift, single point (AID 651658); conditions: recombinant FGF22 thermal shift, SYPRO orange fluorescence; at 9.99 µM; stronger effect = higher value; percent of sucrose octasulfate shift, DMSO zero
Sequence (Q9HCT0 whole entry, looked up): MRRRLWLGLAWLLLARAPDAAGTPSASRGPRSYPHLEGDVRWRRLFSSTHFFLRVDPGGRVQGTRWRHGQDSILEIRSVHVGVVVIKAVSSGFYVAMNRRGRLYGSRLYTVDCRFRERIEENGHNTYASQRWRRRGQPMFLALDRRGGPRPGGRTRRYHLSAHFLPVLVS

| Compound | activity (Tm shift, normalised) |
| --- | --- |
| CCc1ccccc1NC(=O)CN(C)C(=O)c1cc(C2CC2)nn1-c1ccccc1 | 0.146% |
| C[C@H](CO)N1C[C@H](C)[C@H](CN(C)C(=O)C2CC2)OCc2ccccc2-c2ccccc2C1=O | 0.103% |
| O=[N+]([O-])c1ccc2oc(-c3cccc(O)c3)nc2c1 | 43.2% (active) |
| COCC(=O)N1CC2(CN(C(=O)c3cccnc3)C2)c2c([nH]c3cc(OC)ccc23)[C@H]1CO | -0.173% |
| O=C(C[C@H]1CC[C@H](NC(=O)C2CCC2)[C@@H](CO)O1)NCCCN1CCOCC1 | 0.216% |
| O=C(Oc1ccc(C(=S)N2CCOCC2)cc1)c1ccc(F)cc1 | -0.154% |
| COc1cccc(C(=O)CC(=O)C(=O)Nc2ccc([N+](=O)[O-])cc2C)c1 | -0.246% |
| COc1ccc2c3c([nH]c2c1)[C@@H](CO)N(C(=O)Nc1cccc(F)c1)CC31CCN(S(=O)(=O)c2ccccc2)CC1 | -0.126% |
| CN(C)C(=O)C[C@H]1CC[C@@H](NC(=O)C2CC2)[C@@H](CO)O1 | -0.057% |
| COc1cccc(CN2CC3(CN(Cc4ccccn4)C3)c3c([nH]c4cc(OC)ccc34)[C@@H]2CO)c1 | 0.052% |
| CS(=O)(=O)c1ccc2nc(NC(=O)c3ccc(Cl)nc3)sc2c1 | 1.36% (active) |
| Cc1ccnc(NC(=O)CCNS(=O)(=O)c2ccc(C)c(C)c2)c1 | -0.078% |
| CCCC(=O)Nc1ccc2c(c1)C(=O)N(C)C[C@H](OC)[C@H](C)CN(C(=O)c1ccccn1)[C@H](C)CO2 | -0.212% |
| CN1CCN(C(=O)C[C@H]2CC[C@H]3[C@@H](COc4ccc(NC(=O)C5CCC5)cc4C(=O)N3C)O2)CC1 | -0.349% |
| C/C=C/c1cnc2c(c1)C(=O)N([C@H](C)CO)C[C@H](C)[C@@H](CN(C)CC1CCOCC1)O2 | -0.049% |
| O=C(Nc1ccc(C(F)(F)F)cc1)N[C@@H]1CC[C@@H](CCNC(=O)c2ccccc2F)O[C@H]1CO | 0.08% |
| CCN(c1ccccc1)S(=O)(=O)c1ccc(N)cc1 | -0.161% |
| COc1ccc(CCNC(=O)c2c(C)nn(-c3ccccc3)c2Cl)cc1 | 0.155% |
| COc1ccc(C(=O)COC(=O)COc2ccc(C)c(C)c2)cc1 | 0.002% |
| CC(=O)N1c2ccc(S(=O)(=O)N3CCCC(C(=O)NCc4ccc(Cl)cc4)C3)cc2CC1C (stereo not given) | 0.095% |
| NC(=O)Nc1ccc(C(=O)OCC(=O)NC2CCCc3ccccc32)cc1 (stereo not given) | 43% (active) |
| C[C@@H]1CN([C@H](C)CO)C(=O)c2cc(NS(=O)(=O)c3ccccc3)ccc2O[C@@H](C)CCCCO[C@H]1CN(C)C(=O)C1CCCCC1 | -0.338% |
| CC(C)NC(=O)N1[C@H](CO)[C@@H]2c3ccccc3N(C(=O)Nc3cccc(Cl)c3)C[C@@H]21 | 0.043% |
| Cc1ccc(S(=O)(=O)NCC[C@H]2CC[C@H](NC(=O)c3ccccn3)[C@@H](CO)O2)cc1 | -0.462% |

| Compound | activity (Tm shift, normalised) |
| --- | --- |
| C[C@@H]1CCCCO[C@@H](CN(C)C(=O)Nc2ccc(C(F)(F)F)cc2)[C@H](C)CN([C@@H](C)CO)C(=O)c2cc(N(C)C)ccc2O1 | -1.45% |
| CCCCNC(=O)N1CCN(S(C)(=O)=O)CC1 | 43% (active) |
| CCc1nnc(NC(=O)c2cccc(S(=O)(=O)N(C)c3ccc(OC)cc3)c2)s1 | 0.249% |
| CCS(=O)(=O)Nc1ccc2c(c1)C(=O)N(C)[C@H]1CC[C@@H](CC(=O)Nc3ccccc3)O[C@H]1CO2 | 0.176% |
| COc1cccc(NC(=O)c2nn(-c3ccc(OC)cc3OC)c(=O)c3ccccc23)c1 | 43.4% (active) |
| COc1ccc(C(C(=O)NC(C)(C)C)N(Cc2ccc(F)cc2)C(=O)CCC(=O)Nc2cc(C)on2)cc1 (stereo not given) | -0.347% |
| CO[C@H]1CN(C)C(=O)c2cc(NC(=O)Nc3cccc(F)c3)ccc2OC[C@@H](C)N(C)C[C@H]1C | 0.028% |
| S=C(Cc1ccc(Cl)cc1)N1CCOCC1 | 43.7% (active) |
| COc1ccc(-c2ccc3c(n2)CCCN3S(=O)(=O)c2ccc(C)cc2)cc1 | 48.4% (active) |
| COc1cccc(NC(=O)N2C3CCCC2CC(NC(C)=O)C3)c1 (stereo not given) | 0.301% |
| COc1ccccc1S(=O)(=O)N(C)C[C@H]1Oc2cc(C#CCC3CCCC3)ccc2S(=O)(=O)N([C@@H](C)CO)C[C@H]1C | 0.195% |
| COCC#Cc1ccc([C@H]2[C@H]3CN(Cc4ccncc4)CCCCN3[C@H]2CO)cc1 | 0.633% |
| O=C(NCCc1ccc(F)cc1)c1n[nH]c2ccccc12 | 43.3% (active) |
| CCc1cc(-c2n[nH]c(=S)n2CC(C)C)cs1 | -0.833% |
| O=C(CN1C(=O)NC2(CCCCCC2)C1=O)NCc1ccc(F)cc1 | 0.013% |
| COc1cccc(S(=O)(=O)N[C@@H]2C=C[C@H](CC(=O)NC3CCC3)O[C@H]2CO)c1 | 0.557% |
| O=C(Nc1ccccc1C(=O)Nc1ccncc1)c1ccc([N+](=O)[O-])cc1 | -0.016% |
| CC(C)NC(=O)Nc1ccc2c(c1)C(=O)N([C@@H](C)CO)C[C@H](C)[C@@H](CN(C)Cc1ccc(C(=O)O)cc1)OCCCC[C@H](C)O2 | 0.548% |
| CCN(CC)C(=O)N(CC)Cc1ccccc1 | 43.4% (active) |
| O=C(Nc1ccccc1F)N1C[C@H]2[C@@H](c3ccccc31)[C@H](CO)N2C(=O)c1ccccn1 | -1.13% |
| C[C@H](CO)N1C[C@H](C)[C@H](CN(C)CC2CCCC2)Oc2ncc(Br)cc2C1=O | -0.016% |
| COc1ccc(Cn2c(=O)oc3ccccc32)cc1 | -0.205% |
| O=C(Cc1ccncc1)N[C@H]1CC[C@H](CCn2cc(-c3ccccc3F)nn2)O[C@@H]1CO | 0.035% |
| CN(C)C(=O)C[C@H]1C[C@@H]2c3cc(NC(=O)CC4CC4)ccc3O[C@@H]2[C@@H](CO)O1 | -0.027% |

| Compound | activity (Tm shift, normalised) |
| --- | --- |
| OCCC1CN(Cc2ccccc2-c2ccco2)CCN1Cc1ccsc1 (stereo not given) | 0.318% |
| COc1ccc2c3c(n(C)c2c1)[C@H](CO)N(C(C)=O)CC31CCN(Cc2cccnc2)CC1 | -0.052% |
| COc1cc(C(=O)NCc2ccncc2)cc(Br)c1OCc1ccccc1 | -0.2% |
| O=C1c2ccccc2C(=O)N1CCCCCCN1C(=O)c2ccccc2C1=O | -0.045% |
| CN(CC(=O)Nc1cccc(F)c1)C(=O)CC1CCCC1 | 0.042% |
| Cc1ccc(S(=O)(=O)N(C)C)cc1NC(=O)c1n[nH]c(=O)c2ccccc12 | -0.104% |
| CCOc1c(OC)cccc1C(=O)NCC1(c2ccccc2)CCCC1 | -0.318% |
| C[C@H]1CN([C@@H](C)CO)C(=O)CCCn2nncc2CO[C@@H]1CN(C)S(=O)(=O)c1ccccc1C#N | -0.468% |
| Cc1nc2ccc(NC(=O)c3cccc(S(=O)(=O)N4CCOCC4)c3)cc2s1 | 1.04% |
| O=C(Nc1ccccc1)N1C[C@@H]2[C@H](c3ccccc31)[C@H](CO)N2C(=O)c1ccccn1 | -1.73% |
| CC(=O)N(C)C[C@@H]1Oc2ncc(C#Cc3ccccn3)cc2C(=O)N([C@@H](C)CO)C[C@@H]1C | 0.165% |
| COc1cccc(S(=O)(=O)N2CCCCN3[C@H](CO)[C@H](c4ccc(-c5ccncc5)cc4)[C@H]3C2)c1 | -0.25% |
| O=C(C[C@H]1CC[C@H]2[C@@H](COC[C@H](O)CN2Cc2ccncc2)O1)NCC1CC1 | -0.243% |
| O=C(c1cccnc1)N1CC(=O)N2[C@H](C1)[C@H](c1ccc(-c3ccccc3F)cc1)[C@@H]2CO | 0.042% |
| O=C(CSc1ccccc1F)NC1CCS(=O)(=O)C1 (stereo not given) | 43% (active) |
| CCCSc1ccc([C@H]2N[C@@](Cc3ccccc3)(C(=O)OC)[C@H]3C(=O)N(C)C(=O)[C@@H]23)cc1 | 0.041% |
| CN(C)C(=O)C[C@@H]1CC[C@H]2[C@@H](COC[C@H](O)CN2S(=O)(=O)c2ccccc2)O1 | -0.015% |
| CSc1ccc(/C=N/NC(=O)c2cccc(Cl)c2)cc1 | 0.743% |
| O=C(Cn1cnc2c(OCc3ccccc3)ncnc21)NCCCn1ccnc1 | 43.3% (active) |
| O=C(NN1C(=O)C2C3C=CC(O3)C2C1=O)c1ccccc1 (stereo not given) | 1.65% (active) |
| CC(C)NC(=O)Nc1ccc2c(c1)C(=O)N([C@@H](C)CO)C[C@@H](C)[C@H](CN(C)C)OCCCC[C@H](C)O2 | -0.748% |
| CC(C)NC(=O)N1[C@H](CNC(=O)CN(C)C)[C@@H](c2ccccc2)[C@@H]1CO | -0.154% |
